Results: ChEMBL document CHEMBL3433997, “St. Jude Leishmania screening dataset” (2016)

Experiments:
Assay type in all cases: functional
[1] = target: Solute carrier family 2, facilitated glucose transporter member 1 (Homo sapiens) (UniProt P11166); assay: ST_JUDE_LEISH: Cytotoxicity at 2uM final concentration against transgenic Leishmania Mexicana promastigotes LmGLUT1 that are glucose transport deficient and complemented with the human glucose transporter GLUT1. Activity is measured by DNA content using SYBR green in vitro
Solute carrier family 2, facilitated glucose transporter member 1 (Homo sapiens), sequence (P11166 whole entry): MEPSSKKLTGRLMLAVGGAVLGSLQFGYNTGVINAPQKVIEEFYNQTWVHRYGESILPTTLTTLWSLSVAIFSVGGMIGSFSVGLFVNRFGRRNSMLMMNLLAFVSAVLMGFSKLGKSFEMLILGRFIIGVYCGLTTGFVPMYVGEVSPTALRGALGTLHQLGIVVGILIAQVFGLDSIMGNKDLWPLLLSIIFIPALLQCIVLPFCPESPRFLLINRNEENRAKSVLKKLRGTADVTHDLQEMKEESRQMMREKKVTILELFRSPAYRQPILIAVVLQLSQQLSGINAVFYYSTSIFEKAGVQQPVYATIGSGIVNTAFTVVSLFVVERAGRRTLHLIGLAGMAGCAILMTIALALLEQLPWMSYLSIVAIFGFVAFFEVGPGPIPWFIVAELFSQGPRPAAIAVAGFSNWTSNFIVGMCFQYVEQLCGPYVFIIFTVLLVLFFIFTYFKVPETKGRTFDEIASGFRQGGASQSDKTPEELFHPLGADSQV

[2] = target: Hexose transporter 1 (Plasmodium falciparum) (UniProt O97467); assay: ST_JUDE_LEISH: Cytotoxicity at 2uM final concentration against transgenic Leishmania Mexicana promastigotes LmPfHT that are glucose transport deficient and complemented with the Plasmodium falciparum hexose transporter. Activity is measured by DNA content using SYBR green in vitro
[3] = target: Glucose transporter (Leishmania mexicana) (UniProt O61059); assay: ST_JUDE_LEISH: Cytotoxicity at 2uM final concentration against transgenic Leishmania Mexicana promastigotes LmGT2 that are glucose transport deficient and complemented with the L. Mexicana glucose transporter 2. Activity is measured by DNA content using SYBR green in vitro

Row | Structure (SMILES) | inhibition [1] [%] | inhibition [2] [%] | inhibition [3] [%]
1 | CC(C)CCN1CCCN(Cc2ccc(C(=O)Nc3ccc(F)c(F)c3)cc2)CC1 | 4.12 | 4.65 | 4.14
2 | O=S(=O)(c1cccc(C(F)(F)F)c1)N1CCC(CO)(Cc2cccc(C(F)(F)F)c2)CC1 | 9.13 | 6.86 | 7.55
3 | CC(C)C1c2ccc(O)cc2CC2C(=O)N(C3CCCCC3)C(=O)N21 (stereo unspecified) | -1.04 | -1 | -0.94
4 | Cc1ccc(NC(=O)C2CCC2)cc1-c1ccc(C(=O)NCC2CC2)cc1 | 1.36 | 0.51 | 0.3
5 | O=C(COc1ccccc1)N(Cc1ccc(-c2ccc(CNC3Cc4ccccc4C3)cc2)cc1)C1CCNCC1 | 2.8 | 2.48 | 2.61
6 | O=C(NCCCCN1CCC(c2ccc3c(c2OCC2COCO2)CCCC3)CC1)c1ccc(-c2ccc(C(F)(F)F)cc2)cc1 (stereo unspecified) | -0.33 | 1.19 | 1.97
7 | O=C(Nc1ccc(C(F)(F)F)cc1)c1cccc(S(=O)(=O)NC2CCN(Cc3ccccc3)C2)c1 (stereo unspecified) | 4.37 | 3.64 | 3.95
8 | CC(CNC(=N)c1cccc(C(=N)NCC(C)Oc2cccc(C3CCCCC3)c2)n1)Oc1cccc(C2CCCCC2)c1 (stereo unspecified) | 5.5 | 4.37 | 0.74
9 | COc1ccc(-c2cc(Nc3nc(-c4cccc(Cl)c4)nc4ccccc34)ccn2)cc1 | 1.11 | 0.61 | -0.05
10 | O=C(Cn1c(SCc2cccc(F)c2F)cc(=O)c2ccccc21)N(CCn1ccnc1)Cc1ccc(-c2ccc(C(F)(F)F)cc2)cc1 | 5.51 | 5.78 | 2.82
11 | CC(C)(CNC(=O)[C@@H]1CCCCN1)c1nc(-c2ccc(Cl)c(O)c2)c(-c2ccncc2)[nH]1 | 2.07 | 2.19 | 1.02
12 | COc1cc(OC)cc(C(=O)Nc2cccc(-c3cn4ccc(C)cc4n3)c2)c1 | 6.3 | 2.27 | 5.98
13 | CN(c1ccc(C(=O)N[C@@H](CCC(=O)O)C(=O)O)cc1)S(=O)(=O)c1ccc2nc(N)[nH]c(=O)c2c1 | 2.98 | -0.77 | 0.27
14 | Nc1nc(-c2ccc3c(Nc4ccc(F)c(Cl)c4)ccnc3c2)cs1 | 3.22 | 4.08 | 3.86
15 | O=[N+]([O-])c1ccc(-c2ccc(C=NNc3nc(Nc4ccccc4)nc(Nc4ccccc4)n3)o2)cc1 | 0.91 | -0.88 | -1.48
16 | CC(=O)c1ccc(-c2ccccc2)s1 | 2.16 | 3.72 | 1.61
17 | O=C(Nc1ccc(Cl)cc1)N1CCN(C2CCCCC2)CC1 | 4.49 | 2.78 | 3.2
18 | Clc1ccc2c(NCCNc3ccnc4cc(Cl)ccc34)ccnc2c1 | -0.52 | -2.22 | -0.13
19 | COc1ccc(C(=O)CCC(=O)N(Cc2ccc(-c3ccc(CNCCc4ccc(S(C)(=O)=O)cc4)cn3)cc2)Cc2ccc3c(c2)OCO3)cc1F | 1.12 | -0.05 | -0.58
20 | CCN1CCN(CC(O)CNC(=O)Nc2ccc(Cl)cc2)CC1 (stereo unspecified) | 8.67 | 8.82 | 6.63
21 | CC(C)(C)COc1ccc2c(N)n[nH]c2c1 | -1.62 | -1.52 | -0.66
22 | Cc1cc(O)c(-c2ccc(Sc3ccc(Cl)cc3)cc2)c(C)n1 | -0.64 | 3.32 | -4.88
